{
  "source": "paper PMC8384837",
  "about": "“Expanding the binding specificity for RNA recognition by a PUF domain”",
  "experiment_in_all_cases": "yeast three-hybrid, YBZ-1, SC-Leu-His + 0.5 mM 3-AT, 4 days",
  "settings_in_all_cases": "tags: N-Gal4 AD-HA kept; label: inside an RPR1-promoter hybrid RNA with tandem MS2 sites; ssRNA",
  "key": {"[1]": {"target": "PUM1 PUF domain R2-EHL (Homo sapiens, UniProt Q14671 828-1176, N899E;Y900H;Q903L)", "in_short": "(§1)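 Pumilio-1 PUF domain libraries, randomized at the three base-contacting residues of each repeat, were co-expressed with matching RNA elements from a centromeric plasmid in strain YBZ-1, which carries a LexA–MS2 coat fusion and a HIS3 reporter. Transformants grew for four days on SC-Leu (input) or on SC-Leu-His + 0.5 mM 3-AT (selection), and the repeat regions were PCR-amplified and Illumina-sequenced. The interaction score is the log change in variant frequency from input to selection. That logarithm is base 2, with a pseudocount of 1 where a variant was absent.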"}, "[2]": {"target": "PUM1 PUF domain R1-FAR (Homo sapiens, UniProt Q14671 828-1176, S863F;R864A;Q867R)", "in_short": "as §1"}, "[3]": {"target": "PUM1 PUF domain R1-GMR (Homo sapiens, UniProt Q14671 828-1176, S863G;R864M;Q867R)", "in_short": "as §1"}, "[4]": {"target": "PUM1 PUF domain R1-KKR (Homo sapiens, UniProt Q14671 828-1176, S863K;R864K;Q867R)", "in_short": "as §1"}, "[5]": {"target": "PUM1 PUF domain R5-RLD (Homo sapiens, UniProt Q14671 828-1176, C1007R;R1008L;Q1011D)", "in_short": "as §1"}, "[6]": {"target": "PUM1 PUF domain R5-RQV (Homo sapiens, UniProt Q14671 828-1176, C1007R;R1008Q;Q1011V)", "in_short": "as §1"}, "[7]": {"target": "PUM1 PUF domain R2-RVN (Homo sapiens, UniProt Q14671 828-1176, N899R;Y900V;Q903N)", "in_short": "as §1"}, "[8]": {"target": "T1, PUM1 PUF domain R6-QWG (Homo sapiens, UniProt Q14671 828-1176, N1043Q;Y1044W;Q1047G)", "T1 sequence": "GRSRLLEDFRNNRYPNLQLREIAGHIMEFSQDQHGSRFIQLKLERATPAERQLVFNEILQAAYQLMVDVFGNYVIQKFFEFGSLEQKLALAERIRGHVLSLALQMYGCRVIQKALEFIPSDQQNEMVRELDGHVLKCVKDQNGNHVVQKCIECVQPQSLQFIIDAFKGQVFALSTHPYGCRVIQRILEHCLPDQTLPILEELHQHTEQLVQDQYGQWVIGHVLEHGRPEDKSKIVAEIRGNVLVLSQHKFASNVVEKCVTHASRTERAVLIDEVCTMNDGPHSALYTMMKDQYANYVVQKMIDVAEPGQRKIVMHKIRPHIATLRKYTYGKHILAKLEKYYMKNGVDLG", "in_short": "as §1"}, "[9]": {"target": "PUM1 PUF domain R5-LNT (Homo sapiens, UniProt Q14671 828-1176, C1007L;R1008N;Q1011T)", "in_short": "as §1"}, "[10]": {"target": "PUM1 PUF domain R4-CCG (Homo sapiens, UniProt Q14671 828-1176, N971C;H972C;Q975G)", "in_short": "as §1"}, "[11]": {"target": "PUM1 PUF domain R4-SRR (Homo sapiens, UniProt Q14671 828-1176, N971S;H972R;Q975R)", "in_short": "as §1"}, "[12]": {"target": "PUM1 PUF domain R4-LGC (Homo sapiens, UniProt Q14671 828-1176, N971L;H972G;Q975C)", "in_short": "as §1"}, "[13]": {"target": "T2, PUM1 PUF domain R6-IWS (Homo sapiens, UniProt Q14671 828-1176, N1043I;Y1044W;Q1047S)", "T2 sequence": "T1 sequence with Q216I, G220S", "in_short": "as §1"}, "[14]": {"target": "T3, PUM1 PUF domain R6-TYR (Homo sapiens, UniProt Q14671 828-1176, N1043T;Q1047R)", "T3 sequence": "T1 sequence with Q216T, W217Y, G220R", "in_short": "as §1"}, "[15]": {"target": "PUM1 PUF domain R3-RPA (Homo sapiens, UniProt Q14671 828-1176, C935R;R936P;Q939A)", "in_short": "as §1"}, "[16]": {"target": "PUM1 PUF domain R5-GVD (Homo sapiens, UniProt Q14671 828-1176, C1007G;R1008V;Q1011D)", "in_short": "as §1"}, "[17]": {"target": "PUM1 PUF domain R3-TSE (Homo sapiens, UniProt Q14671 828-1176, C935T;R936S;Q939E)", "in_short": "as §1"}, "[18]": {"target": "PUM1 PUF domain R8-SFQ (Homo sapiens, UniProt Q14671 828-1176, N1122S;Y1123F)", "in_short": "as §1"}, "[19]": {"target": "PUM1 PUF domain R7-RAS (Homo sapiens, UniProt Q14671 828-1176, S1079R;N1080A;E1083S)", "in_short": "as §1"}, "[20]": {"target": "PUM1 PUF domain R7-GVD (Homo sapiens, UniProt Q14671 828-1176, S1079G;N1080V;E1083D)", "in_short": "as §1"}},
  "note": "Residue numbers refer to the chain shown, from its start.",
  "data": [
    {"sequence": "GGCUAGAACUAGUGGAUCCCCCGGCGCCCGGCGGCUCGAGCCCGGGUAAGUGUAAAAAGUCUGCAUGCCGCCGGGCGCCAUGCCUGCAGGUCGACUCUAGAAAACAUG", "values": [
      {"measurement": "binding signal", "setting": "[1]", "value": "3.07 log2 enrichment (interaction score)"}
    ]},
    {"sequence": "GGCUAGAACUAGUGGAUCCCCCGGCGCCCGGCGGCUCGAGCCCGGGUAAGUGUAAAUCGUCUGCAUGCCGCCGGGCGCCAUGCCUGCAGGUCGACUCUAGAAAACAUG", "values": [
      {"measurement": "binding signal", "setting": "[2]", "value": "0.5 log2 enrichment (interaction score)"},
      {"measurement": "binding signal", "setting": "[3]", "value": "3.57 log2 enrichment (interaction score)"},
      {"measurement": "binding signal", "setting": "[4]", "value": "6.78 log2 enrichment (interaction score)"}
    ]},
    {"sequence": "GGCUAGAACUAGUGGAUCCCCCGGCGCCCGGCGGCUCGAGCCCGGGUAAGUGUCAAUAGUCUGCAUGCCGCCGGGCGCCAUGCCUGCAGGUCGACUCUAGAAAACAUG", "values": [
      {"measurement": "binding signal", "setting": "[5]", "value": "2.78 log2 enrichment (interaction score)"},
      {"measurement": "binding signal", "setting": "[6]", "value": "4.73 log2 enrichment (interaction score)"}
    ]},
    {"sequence": "GGCUAGAACUAGUGGAUCCCCCGGCGCCCGGCGGCUCGAGCCCGGGUAAGUGUAAAGAGUCUGCAUGCCGCCGGGCGCCAUGCCUGCAGGUCGACUCUAGAAAACAUG", "values": [
      {"measurement": "binding signal", "setting": "[7]", "value": "3.32 log2 enrichment (interaction score)"}
    ]},
    {"sequence": "GGCUAGAACUAGUGGAUCCCCCGGCGCCCGGCGGCUCGAGCCCGGGUAAGUGAAAAUAGUCUGCAUGCCGCCGGGCGCCAUGCCUGCAGGUCGACUCUAGAAAACAUG", "values": [
      {"measurement": "binding signal", "setting": "[8]", "value": "3.38 log2 enrichment (interaction score)"}
    ]},
    {"sequence": "GGCUAGAACUAGUGGAUCCCCCGGCGCCCGGCGGCUCGAGCCCGGGUAAGUGUUAAUAGUCUGCAUGCCGCCGGGCGCCAUGCCUGCAGGUCGACUCUAGAAAACAUG", "values": [
      {"measurement": "binding signal", "setting": "[5]", "value": "0.72 log2 enrichment (interaction score)"},
      {"measurement": "binding signal", "setting": "[6]", "value": "4.22 log2 enrichment (interaction score)"},
      {"measurement": "binding signal", "setting": "[9]", "value": "4.04 log2 enrichment (interaction score)"}
    ]},
    {"sequence": "GGCUAGAACUAGUGGAUCCCCCGGCGCCCGGCGGCUCGAGCCCGGGUAAGUGUAUAUAGUCUGCAUGCCGCCGGGCGCCAUGCCUGCAGGUCGACUCUAGAAAACAUG", "values": [
      {"measurement": "binding signal", "setting": "[10]", "value": "1.84 log2 enrichment (interaction score)"}
    ]},
    {"sequence": "GGCUAGAACUAGUGGAUCCCCCGGCGCCCGGCGGCUCGAGCCCGGGUAAGUGUACAUAGUCUGCAUGCCGCCGGGCGCCAUGCCUGCAGGUCGACUCUAGAAAACAUG", "values": [
      {"measurement": "binding signal", "setting": "[10]", "value": "0.76 log2 enrichment (interaction score)"},
      {"measurement": "binding signal", "setting": "[11]", "value": "4.09 log2 enrichment (interaction score)"}
    ]},
    {"sequence": "GGCUAGAACUAGUGGAUCCCCCGGCGCCCGGCGGCUCGAGCCCGGGUAAGUGUAAAUAGUCUGCAUGCCGCCGGGCGCCAUGCCUGCAGGUCGACUCUAGAAAACAUG", "values": [
      {"measurement": "binding signal", "setting": "[12]", "value": "4 log2 enrichment (interaction score)"},
      {"measurement": "binding signal", "setting": "[10]", "value": "2.6 log2 enrichment (interaction score)"},
      {"measurement": "binding signal", "setting": "[13]", "value": "2.75 log2 enrichment (interaction score)"},
      {"measurement": "binding signal", "setting": "[8]", "value": "5.49 log2 enrichment (interaction score)"},
      {"measurement": "binding signal", "setting": "[14]", "value": "5.51 log2 enrichment (interaction score)"},
      {"measurement": "binding signal", "setting": "[15]", "value": "0.97 log2 enrichment (interaction score)"}
    ]},
    {"sequence": "GGCUAGAACUAGUGGAUCCCCCGGCGCCCGGCGGCUCGAGCCCGGGUAAGUGUGAAUAGUCUGCAUGCCGCCGGGCGCCAUGCCUGCAGGUCGACUCUAGAAAACAUG", "values": [
      {"measurement": "binding signal", "setting": "[16]", "value": "5.11 log2 enrichment (interaction score)"}
    ]},
    {"sequence": "GGCUAGAACUAGUGGAUCCCCCGGCGCCCGGCGGCUCGAGCCCGGGUAAGUGUAAUUAGUCUGCAUGCCGCCGGGCGCCAUGCCUGCAGGUCGACUCUAGAAAACAUG", "values": [
      {"measurement": "binding signal", "setting": "[15]", "value": "3.99 log2 enrichment (interaction score)"}
    ]},
    {"sequence": "GGCUAGAACUAGUGGAUCCCCCGGCGCCCGGCGGCUCGAGCCCGGGUAAGUGUAAGUAGUCUGCAUGCCGCCGGGCGCCAUGCCUGCAGGUCGACUCUAGAAAACAUG", "values": [
      {"measurement": "binding signal", "setting": "[17]", "value": "4.66 log2 enrichment (interaction score)"}
    ]},
    {"sequence": "GGCUAGAACUAGUGGAUCCCCCGGCGCCCGGCGGCUCGAGCCCGGGUAAGCGUAAAUAGUCUGCAUGCCGCCGGGCGCCAUGCCUGCAGGUCGACUCUAGAAAACAUG", "values": [
      {"measurement": "binding signal", "setting": "[18]", "value": "2.84 log2 enrichment (interaction score)"}
    ]},
    {"sequence": "GGCUAGAACUAGUGGAUCCCCCGGCGCCCGGCGGCUCGAGCCCGGGUAAGUUUAAAUAGUCUGCAUGCCGCCGGGCGCCAUGCCUGCAGGUCGACUCUAGAAAACAUG", "values": [
      {"measurement": "binding signal", "setting": "[19]", "value": "2.46 log2 enrichment (interaction score)"},
      {"measurement": "binding signal", "setting": "[20]", "value": "2.75 log2 enrichment (interaction score)"}
    ]},
    {"sequence": "GGCUAGAACUAGUGGAUCCCCCGGCGCCCGGCGGCUCGAGCCCGGGUAAGUGCAAAUAGUCUGCAUGCCGCCGGGCGCCAUGCCUGCAGGUCGACUCUAGAAAACAUG", "values": [
      {"measurement": "binding signal", "setting": "[14]", "value": "5.11 log2 enrichment (interaction score)"}
    ]},
    {"sequence": "GGCUAGAACUAGUGGAUCCCCCGGCGCCCGGCGGCUCGAGCCCGGGUAAGUGUAAAUUGUCUGCAUGCCGCCGGGCGCCAUGCCUGCAGGUCGACUCUAGAAAACAUG", "values": [
      {"measurement": "binding signal", "setting": "[2]", "value": "4.18 log2 enrichment (interaction score)"},
      {"measurement": "binding signal", "setting": "[3]", "value": "1.96 log2 enrichment (interaction score)"},
      {"measurement": "binding signal", "setting": "[4]", "value": "7.39 log2 enrichment (interaction score)"}
    ]}
  ]
}
